# Test results published in PubChem BioAssay (NCATS).
# Inconclusive results are not listed. The source made the active and inactive calls. Calls come from the whole dose curve; as a rule, active = well fitted cell-killing curve with a large enough effect; inconclusive = small, poorly fitted or top-dose-only effect, or effect the other way; inactive = no such curve, though single readings can be large or run the other way.
# Test: Quantitative High-Throughput drug screen in 47 multiple myeloma cell lines against the NCATS MIPE library collection: MM1R_ATCC cell viability assay (AID 1918981); note: nearly all actives have a fitted effect of over 35% in size
# Conditions: MM1R multiple myeloma cells, CellTiter-Glo viability, 48 h; series mostly up to 45.8 µM
# Text: PI: Beverly A. Mock Ph.D.
# Laboratory of Cancer Biology and Genetics,
# Center for Cancer Research, National Cancer Institute,
# National Institute of Health, Bethesda, Maryland
# Drug resistance and disease progression are common in multiple myeloma (MM) patients, underscoring the need for new therapeutic combinations. […] We hypothesized that effective combinations would reduce MYC expression and enhance p16 activity. […] These preclinical data identify potentially useful drug combinations for evaluation in drug-resistant MM and reveal potential mechanisms of combined drug sensitivity.
# Described herein is the primary MIPE qHTS used to cherrypick compounds. Validated compounds were then further tested for potential synergistic activiy.
# [1] Peat TJ, Gaikwad SM, Dubois W, Gyabaah-Kessie N, Zhang S, Gorjifard S, Phyo Z, Andres M, Hughitt VK, Simpson RM, Miller MA, Girvin AT, Taylor A, Williams D, D'Antonio N, Zhang Y, Rajagopalan A, Flietner E, Wilson K, Zhang X, Shinn P, Klumpp-Thomas C, McKnight C, Itkin Z, Chen L, Kazandijian D, Zhang J, Michalowski AM, Simmons JK, Keats J, Thomas CJ, Mock BA. Drug combinations identified by high-throughput screening promote cell cycle transition and upregulate Smad pathways in myeloma. Cancer Lett. 2023 Aug 1;568:216284. doi: 10.1016/j.canlet.2023.216284. Epub 2023 Jun 24. PMID: 37356470; PMCID: PMC10408729.
# SEQUENCE No. (e.g., 1, 2, 3, etc.); […] (e.g., Cells, Incubation, Reagent, etc.); VALUE and DESCRIPTION.
# 1; Cells; 5 uL; white, solid bottom 1536-well Greiner assay plate.
# 2; Compounds; 23 nL; Kalypsis pin tool (Wako USA) equipped with a 1536-well pin head to transfer to the assay plates.
# 3; Incubation; 48 hours; 37C incubation.
# 4; Reagent;5uL; CellTiter Glo (Promega).
# 5; Detector; 425V; Luminescence; Viewlux PerkinElmer.
# NOTES (numbers refer to Sequence numbers above)
# 1. The cell-based screening methods employed in this study were like those previously published. Briefly, the corresponding myeloma cell lines were screened in 1,536-well plates with 500 cells, 5-uL per well for inhibition of cell viability (assessed by measuring ATP levels with CellTiterGlo).
# 2. NCATS MIPE 4.0 library of approved and investigational drugs were added using the Kalypsis pin tool. Wells treated with DMSO only for 100% viability and media only for 0% viability were used as controls.
# 3. The assay plates were covered and incubated for 48 hours in a 37C, 5% CO2 incubator with controlled humidity.
# 4. After 48 hours, CellTilter-GloTM luminescent substrate mix (Promega) reagent was added to the assay plate and plates we incubated for 5 min at room temperature.
# 5. Signal was measured as median relative luminescence units on a ViewLux (PerkinElmer) multiplate reader.
# [1] Heske CM, Davis MI, Baumgart JT, Wilson K, Gormally MV, Chen L, Zhang X, Ceribelli M, Duveau DY, Guha R, Ferrer M, Arnaldez FI, Ji J, Tran HL, Zhang Y, Mendoza A, Helman LJ, Thomas CJ. Matrix Screen Identifies Synergistic Combination of PARP Inhibitors and Nicotinamide Phosphoribosyltransferase (NAMPT) Inhibitors in Ewing Sarcoma. Clin Cancer Res. 2017 Dec 1;23(23):7301-7311. doi: 10.1158/1078-0432.CCR-17-1121. Epub 2017 Sep 12. PMID: 28899971; PMCID: PMC6636827.
# Potency is the fitted concentration of half-maximal effect.
row,Compound,Potency
1,COc1cccc2c1[C@]13CCN(CC4CC4)[C@H](C2)[C@]1(OC)CCC(=O)C3,inactive
2,C[C@@H]1O[C@@H](O[C@@H]2C=C3CC[C@@H]4[C@@H](CC[C@]5(C)[C@H](c6ccc(=O)oc6)CC[C@@]45O)[C@@]3(C)CC2)[C@H](O)[C@H](O)[C@H]1O,26.4 nM (active)
3,COC[C@H]1OC(=O)c2coc3c2[C@@]1(C)C1=C(C3=O)[C@@H]2CC[C@H](O)[C@@]2(C)C[C@@H]1OC(C)=O,332 nM (active)
4,COCC1(CO)C(=O)C2CCN1CC2 (stereo not given),469 nM (active)
5,O=C(Oc1ccc([N+](=O)[O-])cc1)N1CCC(C(O)(c2ccc3c(c2)OCO3)c2ccc3c(c2)OCO3)CC1,inactive
6,CCOP(=O)(OCC)C(C)NC(=O)N(CCCl)N=O (stereo not given),inactive
7,C=C[C@@H]1CN2CCC1C[C@@H]2[C@@H](O)c1ccnc2ccccc12 (stereo not given in full),16600 nM (active)
8,C[C@H]1CCCC=CC2C[C@H](O)C[C@@H]2[C@H](O)C=CC(=O)O1 (stereo not given in full),inactive
9,NC1=NC(=O)N2CC12 (stereo not given),inactive
10,CCCC[N+]1(C)[C@H]2CC(OC(=O)[C@H](CO)c3ccccc3)C[C@H]1[C@H]1O[C@H]12 (stereo not given in full),inactive
11,N=c1c2c(-c3ccccc3)c(-c3ccccc3)n(Cc3ccccc3)c2ncn1C1CCC(O)CC1 (stereo not given),18700 nM (active)
12,C[C@@]12OC(=O)[C@]1([C@@H](O)[C@@H]1C=CCCC1)NC(=O)[C@H]2CCCl,3.7 nM (active)
13,CC(C)(O)C=CC(=O)[C@](C)(O)[C@H]1[C@H](O)C[C@]2(C)[C@@H]3CC=C4[C@@H](C=C(O)C(=O)C4(C)C)[C@]3(C)C(=O)C[C@@]12C,37.2 nM (active)
14,C=CCON=C(C[C@H]1O[C@@H]2O[C@]3(C)CC[C@@H]4[C@H](C)CC[C@@H]([C@H]1C)[C@@]24OO3)[C@H]1O[C@@H]2O[C@]3(C)CC[C@H]4[C@H](C)CC[C@@H]([C@@H]1C)[C@@]24OO3,296 nM (active)
15,CC1=C(O)C(=O)C=C2C1=CC=C1[C@@]2(C)CC[C@@]2(C)[C@@H]3C[C@](C)(C(=O)O)CC[C@]3(C)CC[C@]12C,469 nM (active)
16,CCNC(=O)C[C@@H]1N=C(c2ccc(Cl)cc2)c2cc(OC)ccc2-n2c(C)nnc21,590 nM (active)
17,C[C@]12CC[C@H](O)CC1=CC[C@H]1[C@H]3CCC(=O)[C@@]3(C)CC[C@@H]12,inactive
18,C1=C2CCCN[C@H]2[C@@H]2C[C@H]1[C@@H]1CCCCN1C2,inactive
19,COc1cc([C@@H]2c3cc4c(cc3[C@@H](O)C3COC(=O)C32)OCO4)cc(OC)c1O (stereo not given in full),83.3 nM (active)
20,COc1ccc2c(c[n+](C)c3c4cc5c(cc4ccc23)OCO5)c1OC,2350 nM (active)

row,Compound,Potency
1,CC(C)N[C@@H]1CCn2c(=O)[nH]c3cccc(c32)[C@@H]1O,6620 nM (active)
2,CC(C)[C@]12O[C@@H]1[C@@H]1O[C@]13[C@]1(O[C@H]1C[C@@H]1C4=C(CC[C@@]13C)C(=O)OC4)[C@H]2O,inactive
3,CC(C)(C)[C@]1(O)C[C@@H]2OC(=O)C[C@@]23C(=O)O[C@@H]2OC(=O)[C@H](O)C213 (stereo not given in full),inactive
4,CC(C)(C)c1cc(C=C(C#N)C#N)cc(Br)c1O,23500 nM (active)
5,C[C@@H]1CC[C@H]2[C@@H](C)C(=O)O[C@@H]3O[C@@]4(C)CC[C@H]1[C@]32OO4,inactive
6,C[C@]12COC(=O)C[C@@H]1CC[C@@H]1[C@H]2CC[C@@]2(C)[C@H]1CC[C@]2(C)O,inactive
7,CO[C@H]1CCC(O[C@H]2C[C@H]([C@]3(C)CC[C@]4(C[C@H](O)[C@@H](C)[C@@H]([C@@H](C)C=C(C)C(=O)[C@H](C)C[C@H](C)C(=O)O)O4)O3)O[C@]3(O[C@@H]([C@H]4O[C@@](O)(CO)[C@H](C)C[C@H]4C)C[C@H]3C)[C@H]2C)O[C@H]1C (stereo not given in full),1050 nM (active)
8,CC[C@@]1(O)C(=O)OCc2c1cc1n(c2=O)Cc2cc3ccccc3nc2-1,26.4 nM (active)
9,CC(C)N(CCNC(=O)CN1CCCC1=O)C(C)C,inactive
10,O=S(=O)(F)Cc1ccccc1,inactive
11,CCNC(=O)CC1N=C(c2ccc(Cl)cc2)c2cc(OC)ccc2-n2c(C)nnc21 (stereo not given),14800 nM (active)
12,CC(=CCCC1=CCC(C2=CC(=O)OC2O)OC1O)CCC1=C(C)CCCC1(C)C (stereo not given),inactive
13,CCN1CCN(C(=O)Cc2ccc(Nc3ncc(F)c(Nc4ccc(C(=O)Nc5ccccc5Cl)cc4)n3)cc2)CC1,5900 nM (active)
14,CCN1C[C@]2(OC(=O)c3ccccc3NC(C)=O)CC[C@H](OC)[C@@]34[C@H]5CC6[C@@H](OC)C[C@](O)(C(C[C@@H]23)[C@@H]14)[C@@]5(O)[C@@H]6OC,inactive
15,CC(C)[C@H]1C(=O)N[C@H](CO)Cc2c[nH]c3cccc(c23)N1C,inactive
16,O=c1[nH]c2ccc(Cl)cc2c(N[C@@H]2CN3CCC2CC3)c1-c1nc2ccccc2[nH]1,83.3 nM (active)
17,Oc1ccc2c3c1O[C@H]1c4[nH]c5c(c4C[C@@]4(O)[C@@H](C2)N(CC2CC2)CC[C@]314)C[C@@]1(O)[C@H]2Cc3ccc(O)c4c3[C@@]1(CCN2CC1CC1)[C@H]5O4,inactive
18,CC1=NN=C(c2ccc(N)cc2)c2cc3c(cc2C1)OCO3,inactive
19,C[C@@H]1CC[C@@]2(OC1)O[C@H]1C[C@H]3[C@@H]4CC=C5C[C@@H](O[C@@H]6O[C@H](CO)[C@@H](O[C@@H]7O[C@@H](C)[C@H](O)[C@@H](O)[C@@H]7O)[C@H](O)[C@@H]6O[C@@H]6O[C@@H](C)[C@H](O)[C@@H](O)[C@@H]6O)CC[C@]5(C)[C@@H]4CC[C@]3(C)[C@@H]1[C@H]2C,2090 nM (active)
20,CC1(N2CCC(n3c([C@@H]4CCCNC4)nc4ccccc43)CC2)CCCCCCC1,14800 nM (active)
